Screens: PubChem, several laboratories
Most compounds without a hit are left out; they make up all but 4.1% or so of the library.
BoNT A protease: BoNT A light chain protease inhibition. multiplex microsphere protease substrate cleavage, flow cytometry. inhibition, % at 10 µM. hit rate 0.17% among 360,000. AID 588499; note: plate controls were buffer without enzyme for full effect and enzyme alone for no effect
VHR inh abs: inhibitors of human VHR1 phosphatase (DUSP3); AID 1654; recombinant VHR phosphatase, pNPP absorbance; inhibition, % at 13.3 µM; hit rate 0.52% among 290,000; P51452; in the data active = inhibition above about 50%
Target sequence (P51452 whole entry, looked up): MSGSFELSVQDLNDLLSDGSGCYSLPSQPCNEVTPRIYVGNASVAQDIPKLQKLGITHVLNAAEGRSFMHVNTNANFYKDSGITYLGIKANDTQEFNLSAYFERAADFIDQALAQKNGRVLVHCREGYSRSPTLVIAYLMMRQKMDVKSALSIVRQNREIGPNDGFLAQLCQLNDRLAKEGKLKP
BoNT F protease: blocks Botulinum neurotoxin F light chain protease; Multiplex microsphere protease cleavage assay, flow cytometry; inhibition, % at 10 µM; hit rate 0.22% among 360,000; AID 588497; in the data active = inhibition above about 35%, passing the limit was not always enough; inconclusive = no clear call, values can overlap the other calls; note: plate controls were buffer without enzyme for full effect and enzyme alone for no effect
Autofluor counter: counter-screen for toxin protease inhibitors: compound fluorescence; compound autofluorescence counterscreen, microsphere flow cytometry; active compounds read high; fluorescence intensity (concentration not given with the values); hit rate 3.1% among 360,000; AID 624483; in the data active = fluorescence intensity above about 16000; inconclusive = no clear call, values can overlap the other calls
Anthrax LF prot: inhibitors of Bacillus anthracis lethal factor protease. hit rate 0.12% among 360,000. multiplex microsphere protease cleavage assay, LF. inhibition, % at 10 µM. AID 588501. P15917; note: plate controls were buffer without enzyme for full effect and enzyme alone for no effect
MazF activator: MazEF (E. coli) toxin RNase activation. FAM/BHQ RNA-DNA oligo cleavage fluorescence, 5 h. activation, % at 20 µM. hit rate 0.32% among 350,000. AID 504720; in the data active = activation above about 50%
Target sequence (P0AE70 whole entry, looked up): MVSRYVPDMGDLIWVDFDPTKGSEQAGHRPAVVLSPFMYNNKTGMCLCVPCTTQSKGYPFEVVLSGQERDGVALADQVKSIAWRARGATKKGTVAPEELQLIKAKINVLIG
* hit, by the source's call; ? = inconclusive; · = not tested or not shown; + = active, no number. Cut-off read from the data, not from the text of the source, unless noted: active = inhibition above about 30%; inconclusive = no clear call, values can overlap the other calls; inactive = below that.

SMILES | BoNT A protease | VHR inh abs | BoNT F protease | Autofluor counter | Anthrax LF prot | MazF activator
Cc1ccc(S(=O)(=O)c2nc(C(C)(C)C)oc2N2CCOCC2)cc1 | 0 | 17 | -2 | 16379* | 1 | -7
Cc1cc(N2CCN(c3ccccc3)CC2)n2c(n1)nc1ccccc12 | ? | 17 | 8 | 23762* | 2 | 7
O=C(CNC(=O)c1ccc(Cl)cc1Cl)OCCOc1ccccc1F | 1 | · | 3 | 8675 | 6 | 1
CCCCn1c(N)c(N(CC(C)C)C(=O)CCNC(=O)c2ccccc2Cl)c(=O)[nH]c1=O | 2 | · | 11 | ? | -1 | 2
O=C(COC(=O)Cc1ccc(Br)cc1)NCc1ccc2c(c1)OCO2 | 4 | · | 10 | ? | 1 | 3
CCCC(=O)N1CCC1(C)C(=O)Nc1cccc(OC(C)C)c1 (stereo not drawn) | 0 | · | 0 | 3716 | -5 | ·
CCOc1cccc2cc(-c3csc(NC(=O)CCC(=O)N4CCC(C)CC4)n3)c(=O)oc12 | -1 | -8 | -2 | 22950* | 0 | -5
CC(C)(C)C1(c2ccccc2)NC(=O)N(CC(=O)N2CCOCC2)C1=O (stereo not drawn) | ? | 5 | 2 | 19617* | -3 | 1
CN1C(=O)CC2(C)C1=CCc1scnc12 (stereo not drawn) | 0 | · | -1 | 5782 | -12 | ·
O=C(NCc1ccc2c(c1)OCO2)c1cccc(Cl)c1 | 0 | 30 | 15 | 4708 | -1 | 1
O=C(c1ccc(Cn2cc(Cl)cn2)cc1)N1CCN(c2ccccc2)CC1 | -1 | 18 | -8 | 9205 | -10 | -3
CNC(=O)C1CCC(=O)N1Cc1ccccc1Cl (stereo not drawn) | 0 | 23 | -1 | 23165* | -2 | 4
CC1(C(=O)Nc2cccc3c2CCCC3)CCN1C(=O)c1cccc(F)c1 (stereo not drawn) | 0 | · | -1 | 3611 | -7 | ·
COc1ccc(C(=O)NCCn2cc(SCC(=O)Nc3cc(C)on3)c3ccccc32)cc1OC | 1 | 13 | ? | 3775 | 0 | -3
CCN(CC)CCCC(C)NC(=O)c1c(NC(=O)c2ccccc2)sc2c1CCCC2 (stereo not drawn) | -2 | 54* | -12 | 3727 | -11 | 23
COc1ccc(CCn2c(C3CCCCC3)nc3c(c(=O)c4ccccc4n3C)c2=O)cc1 | · | 16 | · | · | · | -24
O=C(CNCCC1=CCCCC1)Nc1ccccc1N1CCCCC1 | -3 | -6 | -11 | 17116* | -8 | -7
C=C(C)C(C)(C#CCN1CCCC1)OC(C)=O (stereo not drawn) | 2 | 10 | 2 | 18876* | 1 | 2
CC(=O)c1cccc(NC(=O)N2CCCC2C(=O)Nc2ccc3c(c2)OCO3)c1 (stereo not drawn) | 0 | 57* | -5 | 2050 | -1 | 3
Cc1ccc(CNC(=O)C(=O)NCC2OCCN2S(=O)(=O)c2ccc(Br)cc2)cc1 (stereo not drawn) | -3 | 14 | -2 | ? | -4 | -1
Cc1nc([N+](=O)[O-])c(Sc2nc3ccccc3[nH]2)n1Cc1ccccc1 | 1 | -6 | 1 | 8495 | -3 | 5
COc1cccc(NC(=O)CN(C)C(=O)CC2CCCC2)c1 | -7 | · | -10 | 6808 | 0 | -5
Nc1nonc1C(=O)NCCN=Cc1cc(Cc2ccccc2)cc(Br)c1O | -4 | 29 | -7 | 17444* | -1 | -37
Cc1cc(C)cc(NC(=O)CSc2nnc(-c3cc(C)[nH]n3)n2N)c1 | -1 | 4 | -2 | 4565 | 0 | -1
CN1C2CCC1/C(=C/c1cccn1C)C(=O)/C2=C\c1cccn1C | 15 | 2 | 8 | 7871 | 17 | +
SMILES | BoNT A protease | VHR inh abs | BoNT F protease | Autofluor counter | Anthrax LF prot | MazF activator
CC(C)[C@H](NC(=O)Cc1ccccc1)C(=O)OCc1cc(=O)n2c(n1)sc1ccccc12 | 0 | 54* | 1 | 2428 | 2 | -1
COc1ccc(C(C)=O)cc1CN1C(=O)C(C)N(c2ccc(C)cc2)C1=O (stereo not drawn) | ? | 1 | 5 | 18676* | -7 | -6
COc1ccc(NC(=O)CSc2nc3ccccc3c(=O)n2Cc2cccs2)c(OC)c1 | · | 18 | · | · | · | ·
O=C(NCC1CC1)c1ccc2sc([C@@H]3O[C@H](CO)[C@H](O)[C@H](O)[C@H]3O)nc2c1 | 0 | · | -2 | 3891 | -1 | ·
CC(OC(=O)c1nn(C(C)C)c(=O)c2ccccc12)C(=O)Nc1ncc(Cl)cc1Cl (stereo not drawn) | -1 | 60* | -6 | 7672 | -1 | -11
CCOC(=O)c1c(-c2ccccc2)csc1NC(=O)c1ccc(S(=O)(=O)N2CC(C)OC(C)C2)cc1 (stereo not drawn) | 2 | -17 | -1 | 23061* | -1 | -6
Cc1ccc(Cn2cccc(-c3nc4ccccc4s3)c2=O)cc1 | 3 | 25 | 4 | 4380 | -3 | 74*
OC(c1cccc(CN2CCCCC2)c1)c1ncc(-c2cccc(C(F)(F)F)c2)[nH]1 (stereo not drawn) | 0 | · | -10 | 3684 | -3 | ·
COCCOC(=O)c1c(N)n(Cc2ccccc2)c2nc3ccccc3nc12 | 4 | 20 | ? | 4009 | 0 | 4
COc1cccc(N2C(=O)C(c3ccccc3)=C(c3nc4ccccc4s3)C2NC(C)=O)c1 (stereo not drawn) | ? | 20 | 3 | 21453* | 0 | -9
OCCNc1c2ccccc2nc2c(F)c(F)c(F)c(F)c12 | 0 | -1 | -22 | 2622 | -2 | -4
COc1ccc(NC(=O)N2CCCC2)cc1OC | 1 | 5 | 4 | 16119 | 1 | 3
Cc1ccc(OCCNC(=O)Cn2cnc3c(=O)n(C)c(=O)n(C)c32)cc1C | -1 | 26 | -3 | 22531* | -2 | 1
Cc1ccc(NC(=O)COc2ccc(/C=N/NC(=O)CSCc3ccccc3)cc2)cc1 | 0 | -2 | -1 | 22872* | 0 | 6
Nc1cc(=O)[nH]c(SCC(=O)Nc2ccc3c(c2)CCC3)n1 | -1 | 16 | 1 | 4265 | 2 | 8
Cc1ccc(NC(=O)C(C)N2C(=O)C3CC=C(Cl)CC3C2=O)cc1 (stereo not drawn) | -1 | -6 | -8 | 6424 | 0 | 8
COC(=O)Nc1ccc(Oc2ccccc2)cc1 | -6 | -8 | -5 | 21537* | 1 | -5
COc1ccc(Cl)cc1NC(=O)CSc1nnc(CNC(=O)c2cccs2)o1 | 0 | 1 | 5 | 5765 | 2 | 10
Cc1cc(NCCC(C)C)n2nc(C)c(-c3ccccc3)c2n1 | -2 | 10 | -6 | 24144* | -3 | -1
COc1cc(C(F)(F)F)c(C(=O)N(C)Cc2cc(Cl)cc(Cl)c2)cn1 | -1 | 13 | -5 | 6565 | -3 | -6
COc1cccc(NC(=O)COC(=O)c2c3c(nc4ccccc24)CCC(C)C3)c1 (stereo not drawn) | 4 | 32 | 0 | 19387* | 0 | -3
CCOC(=O)N1CCN(C(=O)CCc2c(C)nc3nc(C)nn3c2C)CC1 | 0 | 19 | -4 | 8151 | -2 | 8
CC(C)(C)Cc1c(-c2ccc(Cl)cc2)nc2c(Cl)cc(C(F)(F)F)cn12 | -1 | · | -6 | 5762 | -8 | ·
COc1ccc2[nH]c(=O)c(CN(CCc3ccccc3)C(C)=O)cc2c1 | 2 | 9 | 3 | 22156* | 0 | 9
Cc1ccc(F)cc1C(=O)N1CCCCC1c1cc(C(=O)Nc2ccc(F)c(Cl)c2)no1 (stereo not drawn) | 0 | · | -4 | 3485 | 6 | ·
